Screening results (PubChem BioAssay)
hERG WT inh: qHTS for Inhibitors of KCHN2 3.1: Wildtype qHTS | U2OS, BacMam KCNH2, thallium flux FluxOr; active compounds read low | 340,000 compounds, 0.37% hits | Voltage-gated inwardly rectifying potassium channel KCNH2 (Homo sapiens), Q12809 | activity change, % at 1.84 µM;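 active means maximum activity change below -70%; inconclusive means maximum activity change between -70% and -50%; inactive means maximum activity change above -50%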
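U2OS cells were transduced with wild-type KCNH2 virus (2.03 x 10^8 / mL) for 4 h at room temperature, then cultured overnight at 37 C. Thallium flux was read with FluxOr dye. Rate constants were normalized to DMSO controls.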
Pin1 inh: qHTS Assay to Find Inhibitors of Pin1; 390,000 compounds, 0.009% hits; Potency, µM (top dose mostly 115 µM), without a hit: at the top dose activity, negative = inhibition, usual class: inhibitors; AID 504891, 2011; Pin1 FP peptide displacement, HiFluor488, 10 min; Peptidyl-prolyl cis-trans isomerase NIMA-interacting 1 (Homo sapiens), Q13526; active means well fitted inhibition curve with a large enough effect in the polarisation, with a control signal flat, not every such curve was filed as active; inconclusive means small, poorly fitted or top-dose-only effect, or effect the other way, or a change in a side signal; inactive means no such curve, though single readings can be large or run the other way; the % refers to the polarisation; further: potency means the concentration at half of the fitted maximal effect
Target sequence (Q13526 whole entry, looked up): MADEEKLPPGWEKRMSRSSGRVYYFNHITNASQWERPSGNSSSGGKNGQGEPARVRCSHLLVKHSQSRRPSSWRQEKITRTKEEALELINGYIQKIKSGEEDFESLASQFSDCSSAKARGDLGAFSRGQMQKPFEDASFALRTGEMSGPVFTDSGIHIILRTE
KCNH2 3.1 block: qHTS for Inhibitors of KCHN2 3.1: Mutant qHTS; Potassium voltage-gated channel subfamily H member 2, brain isoform KCNH2 3.1 (human); U2OS KCNH2 3.1, thallium flux FluxOr; active compounds read low; activity change, % (tested at about 1.8 µM); 340,000 compounds, 0.95% hits; AID 720553, 2013;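 active means maximum activity change below -70%; inconclusive means maximum activity change from -70% to -50%; inactive means maximum activity change above -50%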;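 further: thallium influx rate constant from kinetic fluorescence after stimulation buffer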
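Virally transduced U2OS (3.1 isoform, 4 h infection in dark at RT) → overnight 37 C → FluxOr + Red40 in HBSS/HEPES, 45 min → stimulation buffer, 2 min kinetic read → rate constant vs DMSO controls.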
RGS4 inhibitor: Inhibitors of Regulator of G Protein Signaling (RGS) 4: qHTS; Regulator of G-protein signaling 4 (Homo sapiens), P49798; Transcreener GDP fluorescence polarization, RGS4-accelerated GTP hydrolysis; Potency, µM (series often up to 114 µM), for inactives: at the highest dose activity change, negative = inhibition, most hits filed as inhibitors; 390,000 compounds, 0.039% hits; further: potency means the concentration at half of the fitted maximal effect; nearly all actives have a fitted effect of over 75% in size
Target sequence (P49798 whole entry, looked up): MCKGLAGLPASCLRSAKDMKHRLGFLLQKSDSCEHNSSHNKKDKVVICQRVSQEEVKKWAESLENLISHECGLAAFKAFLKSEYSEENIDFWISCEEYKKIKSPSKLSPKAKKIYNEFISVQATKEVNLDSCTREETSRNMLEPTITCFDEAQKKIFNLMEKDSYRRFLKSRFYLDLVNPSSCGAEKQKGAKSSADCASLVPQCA
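MLSMR compounds (23 nl, pin-transferred) preincubated 10 min at room temperature with a 500nM (2x) first reagent, then RGS4 at 900nM (2x) plus Transcreener GDP mix added; fluorescence polarization (620/688 nm) read before and after 90 min at 30 °C.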
Tb PGK inh: qHTS Assay to Find Inhibitors of Phosphoglycerate Kinase | 380,000 compounds, 0.043% hits | Potency, µM (top dose mostly 57.5 µM), without a hit: at the highest dose activity change, negative = inhibition, usual class: inhibitors | Phosphoglycerate kinase, glycosomal (Trypanosoma brucei brucei), P07378 | PGK/GAPDH coupled, Kinase-Glo luminescence, 60 min; further: potency means the concentration at half of the fitted maximal effect; nearly all actives have a fitted effect of over 60% in size
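Recombinant glycosomal PGK reaction used 1,3-bisphosphoglycerate generated in-well by GAPDH (100nM final) in 100mM TEA pH 7.6, 5mM MgCl2, 0.01% Tween-20. After 60 minutes at room temperature, ATP was read by Kinase-Glo Plus luminescence end-point.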
GCN5L2 inh: qHTS Assay for Inhibitors of GCN5L2. Histone acetyltransferase KAT2A (Homo sapiens), Q92830. GCN5L2 HAT assay, ThioGlo1 CoA-SH fluorescence. Potency, µM (highest dose often 58.9 µM), inactives show at the top dose activity change, negative = inhibition, usual class: inhibitors. 390,000 compounds, 0.21% hits. AID 504327, 2011; further: potency means the concentration at half of the fitted maximal effect
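Free CoA generated was detected with ThioGlo1 (50uM) fluorescence at Ex340nm/Em540nm, read immediately and after 20 min at room temperature. Enzyme, 20 nM in HEPES pH 7.5 buffer, saw compounds 15 min before adding 75uM H3(1-25) peptide and 70uM acetyl-CoA.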
* marks the source's active call; other numbers are inactive results; [ ] = remark or other dose. Hits are enriched below; roughly 1.2% of the tested compounds scored in any of these assays. Unless noted, the call rests on the fitted dose curve; in most records, active means well fitted curve in the direction sought with a large enough effect; inconclusive means small, poorly fitted or top-dose-only effect, or another doubt; inactive means no such curve, though single readings can be large; an effect the other way counts as inactive or inconclusive. On the % scale 0 is the no-effect control and ±100 the full control effect.

How did CC(C)(C)c1ccc(S(=O)(=O)N2C=CC(C(F)(F)F)=NCC2)cc1 do in these assays?
hERG WT inh: 24; Pin1 inh: -1%; KCNH2 3.1 block: -7; RGS4 inhibitor: 26%; Tb PGK inh: 0%; GCN5L2 inh: -1%

Results for CC(C)Cn1c(=O)c2sccc2n2c(CCCC(=O)NCc3ccccc3Cl)nnc12 ?
Pin1 inh: -7%; RGS4 inhibitor: -16%; Tb PGK inh: -6%; GCN5L2 inh: -11%

What do the screens show for `O=C(NCCCn1ccnc1)/C(=C/c1ccccc1)NC(=O)c1ccccc1`?
hERG WT inh: -137*; Pin1 inh: -4%; KCNH2 3.1 block: -113*; RGS4 inhibitor: -38%; Tb PGK inh: -6%; GCN5L2 inh: -9%

How did Fc1ccc(OCCCCCN2CCCC2)cc1 do in these assays?
hERG WT inh: 9; Pin1 inh: -2%; KCNH2 3.1 block: -98*; RGS4 inhibitor: 2%; Tb PGK inh: -8%; GCN5L2 inh: -1%

What do the screens show for `Nc1c(O)ccc2c1C(=O)c1ccccc1C2=O`?
hERG WT inh: 0; Pin1 inh: inconclusive; KCNH2 3.1 block: 19; RGS4 inhibitor: inconclusive; Tb PGK inh: inconclusive; GCN5L2 inh: -3%

What do the screens show for `O=C(NC1CCCCC1)c1ccc2ccccc2c1O`?
hERG WT inh: -6; KCNH2 3.1 block: -2; Tb PGK inh: -7%

Results for O=C(Nc1ccccc1)/C(=C/c1ccc(F)cc1)NC(=O)c1ccco1 ?
hERG WT inh: 2; Pin1 inh: 6%; KCNH2 3.1 block: -114*; RGS4 inhibitor: -5%; Tb PGK inh: 3%; GCN5L2 inh: -2%

Results for O=C(CCCc1ccccc1)Nc1ccnn1C1CCN(Cc2ccccc2)CC1 ?
hERG WT inh: 4; Pin1 inh: -4%; KCNH2 3.1 block: -31; RGS4 inhibitor: -30%; Tb PGK inh: -12%; GCN5L2 inh: -4%

Results for COc1cccc(-c2cc(C(=O)Nc3cnn(Cc4ccc(Cl)cc4Cl)c3)no2)c1 ?
Pin1 inh: 7%; RGS4 inhibitor: -39%; Tb PGK inh: -5%; GCN5L2 inh: -5%

What do the screens show for `CCOC(=O)c1c(NC(=O)CCCOc2ccc(C)cc2)sc2c1CCC(C)C2` (configuration not stated)?
Pin1 inh: inconclusive; RGS4 inhibitor: -24%; Tb PGK inh: -1%; GCN5L2 inh: 17%

How did O=C(NC1CCS(=O)(=O)C1)c1ccc(S(=O)(=O)N2CCCC2)cc1 (configuration not stated) do in these assays?
hERG WT inh: -8; Pin1 inh: 1%; KCNH2 3.1 block: 26; RGS4 inhibitor: -8%; Tb PGK inh: -3%; GCN5L2 inh: -30%

How did COc1ccc([C@@H]2Sc3cc(OC)ccc3N(CCN(C(C)C)C(C)C)C(=O)[C@H]2OC(C)=O)cc1 do in these assays?
hERG WT inh: -90*; Pin1 inh: 0%; KCNH2 3.1 block: -100*; RGS4 inhibitor: 4%; Tb PGK inh: 0%; GCN5L2 inh: 1%

What do the screens show for `O=[N+]([O-])c1ccc(/C=C/C2=NN(c3ccccc3)C(c3ccco3)C2)o1` (configuration not stated)?
hERG WT inh: -45; Pin1 inh: 62%; KCNH2 3.1 block: -73*; RGS4 inhibitor: -16%; Tb PGK inh: -23%; GCN5L2 inh: -8%

How did O=C(CN1CCN(C/C=C/c2ccccc2)CC1)NCc1ccc(Cl)cc1 do in these assays?
hERG WT inh: inconclusive; Pin1 inh: 1%; KCNH2 3.1 block: -124*; RGS4 inhibitor: 5%[11.4 µM]; Tb PGK inh: -6%; GCN5L2 inh: 2%

Results for CCOC(=O)c1cnc2cc(-c3ccc(Cl)cc3)nn2c1-c1ccccc1 ?
Pin1 inh: -4%; RGS4 inhibitor: -19%; Tb PGK inh: -7%; GCN5L2 inh: -15%
